# Assay results published in PMC8384837, “Expanding the binding specificity for RNA recognition by a PUF domain”.
# What was measured:
# Assay in all cases: yeast three-hybrid, YBZ-1, SC-Leu-His + 0.5 mM 3-AT, 4 days
# Settings in all cases: tags: N-Gal4 AD-HA kept; label: inside an RPR1-promoter hybrid RNA with tandem MS2 sites; ssRNA
# PUM1 PUF domain R6-CYE = molecular target: T1, PUM1 PUF domain R6-CYE (Homo sapiens, UniProt Q14671 828-1176, N1043C;Q1047E)
# T1 sequence: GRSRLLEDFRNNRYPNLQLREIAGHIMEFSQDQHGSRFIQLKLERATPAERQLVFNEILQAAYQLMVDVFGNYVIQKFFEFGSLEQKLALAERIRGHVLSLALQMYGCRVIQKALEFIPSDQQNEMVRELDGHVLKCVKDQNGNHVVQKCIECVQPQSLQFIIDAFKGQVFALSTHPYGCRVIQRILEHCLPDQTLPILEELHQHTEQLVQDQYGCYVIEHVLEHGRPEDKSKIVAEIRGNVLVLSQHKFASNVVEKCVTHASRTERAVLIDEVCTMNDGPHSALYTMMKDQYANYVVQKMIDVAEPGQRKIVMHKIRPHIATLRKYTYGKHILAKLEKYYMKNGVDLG
# Summary of the method: (§1)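 Pumilio-1 PUF domain libraries, randomized (NNK) at the three base-contacting residues of each repeat, were co-expressed with matching RNA elements from a centromeric plasmid in strain YBZ-1 (LexA–MS2 coat fusion, HIS3 reporter). Transformants were plated on SC-Leu (input) and SC-Leu-His + 0.5 mM 3-AT (selection) for four days, and repeat regions were PCR-amplified and Illumina-sequenced. The interaction score is the log2 change in variant frequency from input to selection, with pseudocount 1 where absent.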
# PUM1 PUF domain R1-SPK = PUM1 PUF domain R1-SPK (Homo sapiens, UniProt Q14671 828-1176, R864P;Q867K)
# Summary of the method: as §1
# PUM1 PUF domain R2-RTS = PUM1 PUF domain R2-RTS (Homo sapiens, UniProt Q14671 828-1176, N899R;Y900T;Q903S)
# Summary of the method: as §1
sequence,measurement,setting,value
GGCUAGAACUAGUGGAUCCCCCGGCGCCCGGCGGCUCGAGCCCGGGUAAGUGGAAAUAGUCUGCAUGCCGCCGGGCGCCAUGCCUGCAGGUCGACUCUAGAAAACAUG,binding signal,PUM1 PUF domain R6-CYE,2.53 log2 enrichment (interaction score)
GGCUAGAACUAGUGGAUCCCCCGGCGCCCGGCGGCUCGAGCCCGGGUAAGUGUAAAUCGUCUGCAUGCCGCCGGGCGCCAUGCCUGCAGGUCGACUCUAGAAAACAUG,binding signal,PUM1 PUF domain R1-SPK,2.31 log2 enrichment (interaction score)
GGCUAGAACUAGUGGAUCCCCCGGCGCCCGGCGGCUCGAGCCCGGGUAAGUGUAAAGAGUCUGCAUGCCGCCGGGCGCCAUGCCUGCAGGUCGACUCUAGAAAACAUG,binding signal,PUM1 PUF domain R2-RTS,3.27 log2 enrichment (interaction score)
